Measurements as given in PubChem BioAssay (NCI).
About 83,000 compounds went through this panel and 20% of them were active in at least one assay; those are over-represented in the sample as a whole.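 Assay: single dose, 48 h. Readout: percent growth (0 = no net growth; negative = cell death). Active: <10.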 The source made the active and inactive calls.

Columns and labels:
Assay in all cases: NCI-60 one-dose screen, 48 h (100 = growth as untreated, 0 = no growth, -100 = all killed)
Conditions in all cases: 10 µM unless noted
SR leukemia = system: SR leukemia
RPMI-8226 leukemia = system: RPMI-8226 leukemia
OVCAR-8 ovarian = system: OVCAR-8 ovarian
OVCAR-5 ovarian = system: OVCAR-5 ovarian
OVCAR-4 ovarian = system: OVCAR-4 ovarian
SK-OV-3 ovarian = system: SK-OV-3 ovarian
IGROV1 ovarian = system: IGROV1 ovarian
OVCAR-3 ovarian = system: OVCAR-3 ovarian
HS 578T breast = system: HS 578T breast
NCI/ADR-RES ovarian = system: NCI/ADR-RES ovarian
T-47D breast = system: T-47D breast
BT-549 breast = system: BT-549 breast
MDA-MB-435 melanoma = system: MDA-MB-435 melanoma
SW-620 colon = system: SW-620 colon
MCF7 breast = system: MCF7 breast
HCT-116 colon = system: HCT-116 colon
HCC-2998 colon = system: HCC-2998 colon
KM12 colon = system: KM12 colon

Measured: growth

CC1=CC[C@@H]2CC[C@]3(C)[C@H](CC[C@@H]4[C@@]5(C)CCCNC(C)(C)[C@@H]5CC[C@]43C)[C@H]2[C@@H]1C
active: SR leukemia 5.05% | RPMI-8226 leukemia -32.8% | OVCAR-8 ovarian -87.3% | OVCAR-4 ovarian -41% | OVCAR-3 ovarian -28.9% | NCI/ADR-RES ovarian -45.1% | MDA-MB-435 melanoma -17.3% | SW-620 colon -66.3% | MCF7 breast -28.2% | HCT-116 colon -32.1% | HCC-2998 colon -51.5% | KM12 colon -53%
inactive: OVCAR-5 ovarian 41.1% | SK-OV-3 ovarian 103% | IGROV1 ovarian 40.5% | HS 578T breast 92.9% | T-47D breast 65% | BT-549 breast 97.1%

CN1C(=O)N(C)C2NC(N/N=C/c3ccccc3)=NC21 (stereo unspecified)
inactive: SR leukemia 117% | RPMI-8226 leukemia 138% | OVCAR-8 ovarian 102% | OVCAR-5 ovarian 98.3% | OVCAR-4 ovarian 103% | SK-OV-3 ovarian 115% | IGROV1 ovarian 102% | OVCAR-3 ovarian 106% | HS 578T breast 94.7% | NCI/ADR-RES ovarian 104% | T-47D breast 90.6% | BT-549 breast 100% | MDA-MB-435 melanoma 99.6% | SW-620 colon 102% | MCF7 breast 98.2% | HCT-116 colon 95.6% | HCC-2998 colon 103% | KM12 colon 108%

O=C(OC(OC(=O)c1cc(Cl)cc(Cl)c1)c1cccc2ccccc12)c1ccccc1 (stereo unspecified)
inactive: SR leukemia 94.5% | RPMI-8226 leukemia 98% | OVCAR-8 ovarian 93.7% | OVCAR-5 ovarian 105% | OVCAR-4 ovarian 103% | SK-OV-3 ovarian 101% | IGROV1 ovarian 96.5% | OVCAR-3 ovarian 97.6% | HS 578T breast 98.2% | NCI/ADR-RES ovarian 99.7% | T-47D breast 98.8% | BT-549 breast 113% | MDA-MB-435 melanoma 111% | SW-620 colon 97.1% | MCF7 breast 84.8% | HCT-116 colon 93.1% | HCC-2998 colon 83.4% | KM12 colon 102%

Cc1[nH]n(C(=O)c2ccncc2)c(=O)c1N=Nc1ccc(F)c(Cl)c1
inactive: SR leukemia 76.1% | RPMI-8226 leukemia 87.6% | OVCAR-8 ovarian 103% | OVCAR-5 ovarian 114% | OVCAR-4 ovarian 112% | SK-OV-3 ovarian 103% | IGROV1 ovarian 95.3% | OVCAR-3 ovarian 98.3% | HS 578T breast 89.1% | NCI/ADR-RES ovarian 95.6% | T-47D breast 99.7% | BT-549 breast 103% | MDA-MB-435 melanoma 112% | SW-620 colon 99.8% | MCF7 breast 92.1% | HCT-116 colon 103% | HCC-2998 colon 110% | KM12 colon 105%

CN(C)C(=O)c1cc2cnc(Nc3ccc(-c4csc5c(=O)cc(N6CCOCC6)oc45)cc3)nc2n1C1CCCC1
inactive: OVCAR-4 ovarian 12.4%
active: SR leukemia 0.0235% | RPMI-8226 leukemia -46.7% | OVCAR-8 ovarian 2.54% | OVCAR-5 ovarian -9.43% | SK-OV-3 ovarian -28.3% | IGROV1 ovarian -7.11% | OVCAR-3 ovarian 2.63% | HS 578T breast -8.99% | NCI/ADR-RES ovarian 0.628% | T-47D breast -4.72% | BT-549 breast -79.1% | MDA-MB-435 melanoma -38.7% | SW-620 colon -45.6% | MCF7 breast -46.8% | HCT-116 colon -29.2% | HCC-2998 colon -44.6% | KM12 colon -86.9%

Cc1cn(-c2cc(C(=O)Nc3cccc(C#Cc4cccc5[nH]nc(N)c45)c3)cc(C(F)(F)F)c2)cn1
inactive: SR leukemia 49.9% | RPMI-8226 leukemia 20.1% | OVCAR-8 ovarian 48.8% | OVCAR-5 ovarian 44.2% | OVCAR-4 ovarian 38% | SK-OV-3 ovarian 72.6% | IGROV1 ovarian 25.5% | OVCAR-3 ovarian 77.7% | HS 578T breast 39.4% | NCI/ADR-RES ovarian 98.6% | T-47D breast 54.2% | BT-549 breast 43.2% | MDA-MB-435 melanoma 41.7% | SW-620 colon 43.1% | MCF7 breast 64.8% | HCT-116 colon 23.3% | HCC-2998 colon 62.8% | KM12 colon 64.6%

CCCCCN1C=C/C(=C\C(=O)N(C)c2ccc(Br)cc2)c2ccccc21
inactive: SR leukemia 90.5% | RPMI-8226 leukemia 89.1% | OVCAR-8 ovarian 89.4% | OVCAR-5 ovarian 104% | OVCAR-4 ovarian 84.4% | SK-OV-3 ovarian 96.8% | IGROV1 ovarian 96.3% | OVCAR-3 ovarian 98.8% | HS 578T breast 98.6% | NCI/ADR-RES ovarian 100% | T-47D breast 84.3% | BT-549 breast 108% | MDA-MB-435 melanoma 101% | SW-620 colon 94.4% | MCF7 breast 91% | HCT-116 colon 80.7% | HCC-2998 colon 102% | KM12 colon 103%

COc1cc2nc(-c3ccc(C(F)(F)F)cc3)cc(OCCCN3CCC(O)CC3)c2cc1OC
active: RPMI-8226 leukemia 9.93% | MDA-MB-435 melanoma -29%
inactive: SR leukemia 10.9% | OVCAR-8 ovarian 44.1% | OVCAR-5 ovarian 42.8% | OVCAR-4 ovarian 59.7% | SK-OV-3 ovarian 65.8% | IGROV1 ovarian 27.2% | OVCAR-3 ovarian 64% | HS 578T breast 64.7% | NCI/ADR-RES ovarian 37.6% | T-47D breast 24.7% | BT-549 breast 26.5% | SW-620 colon 15.9% | MCF7 breast 37.3% | HCT-116 colon 15% | HCC-2998 colon 52.5% | KM12 colon 26.5%

CC(=O)N1N=C(c2cccc(Nc3ccncc3)c2)CC1c1ccccc1 (stereo unspecified)
active: HCT-116 colon -24.4%
inactive: SR leukemia 58.3% | RPMI-8226 leukemia 76.2% | OVCAR-8 ovarian 88.9% | OVCAR-5 ovarian 90.1% | OVCAR-4 ovarian 89.7% | SK-OV-3 ovarian 84.2% | IGROV1 ovarian 96% | OVCAR-3 ovarian 91.7% | HS 578T breast 83.4% | NCI/ADR-RES ovarian 91.9% | T-47D breast 80.4% | BT-549 breast 58.2% | MDA-MB-435 melanoma 89.1% | SW-620 colon 93.6% | MCF7 breast 81.3% | HCC-2998 colon 103% | KM12 colon 101%

Clc1cc(Cl)cc(N2N=C(c3cccc(Nc4ccncc4)c3)CC2c2ccccc2)c1 (stereo unspecified)
inactive: RPMI-8226 leukemia 28.5% | OVCAR-5 ovarian 80.4% | OVCAR-4 ovarian 55.7% | SK-OV-3 ovarian 84.7% | IGROV1 ovarian 39.5% | OVCAR-3 ovarian 67.4% | HS 578T breast 80.2% | NCI/ADR-RES ovarian 72.1% | T-47D breast 77.7% | BT-549 breast 78.2% | HCT-116 colon 38.7%
active: SR leukemia 5.16% | OVCAR-8 ovarian 2.42% | MDA-MB-435 melanoma -38.9% | SW-620 colon -68.6% | MCF7 breast -11% | HCC-2998 colon -58.8% | KM12 colon -8.16%

CN1CCN(C(=O)OCc2nc3c(N4CCOCC4)nc(-c4ccccc4)nc3n2C)CC1
inactive: SK-OV-3 ovarian 61.5%
active: SR leukemia 2.5% | RPMI-8226 leukemia -28.7% | OVCAR-8 ovarian 4.37% | OVCAR-5 ovarian -86.1% | OVCAR-4 ovarian -86.4% | IGROV1 ovarian -96.3% | OVCAR-3 ovarian -81.9% | HS 578T breast -22% | NCI/ADR-RES ovarian -16.2% | T-47D breast -40.7% | BT-549 breast -71.1% | MDA-MB-435 melanoma -84.1% | SW-620 colon -46.4% | MCF7 breast -64.3% | HCT-116 colon -71.6% | HCC-2998 colon -75.4% | KM12 colon -61.6%

CC(=O)Nc1ccc(S(=O)(=O)NC2CCCCC2)cc1
inactive: SR leukemia 99% | RPMI-8226 leukemia 94.3% | OVCAR-8 ovarian 101% | OVCAR-5 ovarian 93.9% | OVCAR-4 ovarian 113% | SK-OV-3 ovarian 97.3% | IGROV1 ovarian 103% | OVCAR-3 ovarian 110% | HS 578T breast 92.7% | NCI/ADR-RES ovarian 99.7% | T-47D breast 90.9% | BT-549 breast 96.4% | MDA-MB-435 melanoma 105% | SW-620 colon 97.7% | MCF7 breast 96.9% | HCT-116 colon 103% | HCC-2998 colon 102% | KM12 colon 104%

N#Cc1ccc(-c2ccc3c(c2)NC(=O)/C3=C\c2ccc[nH]2)cc1
active: T-47D breast 9.73%
inactive: SR leukemia 22.2% | RPMI-8226 leukemia 101% | OVCAR-8 ovarian 101% | OVCAR-5 ovarian 43.2% | OVCAR-4 ovarian 43.3% | SK-OV-3 ovarian 62.6% | IGROV1 ovarian 66.2% | OVCAR-3 ovarian 88.8% | HS 578T breast 103% | NCI/ADR-RES ovarian 100% | BT-549 breast 24.1% | MDA-MB-435 melanoma 102% | SW-620 colon 102% | MCF7 breast 15.3% | HCT-116 colon 104% | HCC-2998 colon 58.5% | KM12 colon 60.8%

CCNC(=O)c1[nH]cc(-c2ccc(OC)cc2)c1-c1cc(OC)c(OC)c(OC)c1
active: OVCAR-3 ovarian 2.53% | MDA-MB-435 melanoma -4.43%
inactive: SR leukemia 19.5% | RPMI-8226 leukemia 38% | OVCAR-8 ovarian 66.3% | OVCAR-5 ovarian 74.6% | OVCAR-4 ovarian 45.7% | SK-OV-3 ovarian 57.7% | IGROV1 ovarian 47.4% | HS 578T breast 45.3% | NCI/ADR-RES ovarian 19.8% | T-47D breast 27.7% | BT-549 breast 72.5% | SW-620 colon 31.4% | MCF7 breast 24.4% | HCT-116 colon 15.3% | HCC-2998 colon 89.2% | KM12 colon 22.1%

COc1ccccc1/C=N/NC1=NC2C(N1)N(C)C(=O)N2C (stereo unspecified)
inactive: SR leukemia 110% | RPMI-8226 leukemia 119% | OVCAR-8 ovarian 103% | OVCAR-5 ovarian 102% | OVCAR-4 ovarian 106% | SK-OV-3 ovarian 95.4% | IGROV1 ovarian 96.4% | OVCAR-3 ovarian 107% | HS 578T breast 95.1% | NCI/ADR-RES ovarian 105% | T-47D breast 101% | BT-549 breast 101% | MDA-MB-435 melanoma 103% | SW-620 colon 99.3% | MCF7 breast 99.7% | HCT-116 colon 107% | HCC-2998 colon 101% | KM12 colon 105%

COc1cccc(-c2nc3occn3c2-c2ccnc(NCCCNS(=O)(=O)c3cccc(F)c3)n2)c1
inactive: SR leukemia 107% | RPMI-8226 leukemia 68.1% | OVCAR-8 ovarian 72.2% | OVCAR-5 ovarian 135% | OVCAR-4 ovarian 71.9% | SK-OV-3 ovarian 86.3% | IGROV1 ovarian 89% | OVCAR-3 ovarian 88.1% | HS 578T breast 92.6% | NCI/ADR-RES ovarian 85.8% | T-47D breast 29.3% | BT-549 breast 96.1% | MDA-MB-435 melanoma 63.2% | SW-620 colon 115% | MCF7 breast 78.1% | HCT-116 colon 82% | HCC-2998 colon 127% | KM12 colon 92.6%

COc1cc2oc(-c3cccc(C(=O)Nc4ccc(Cl)cc4)c3)cc(=O)c2c(OC)c1OC
inactive: OVCAR-8 ovarian 23.5% | OVCAR-5 ovarian 57.5% | OVCAR-4 ovarian 60.5% | SK-OV-3 ovarian 33.6% | IGROV1 ovarian 25.5% | OVCAR-3 ovarian 43.1% | HS 578T breast 33% | NCI/ADR-RES ovarian 26.2% | T-47D breast 24.2% | BT-549 breast 38.5% | MDA-MB-435 melanoma 37.5% | SW-620 colon 50.4% | MCF7 breast 17.2% | HCT-116 colon 15.3% | HCC-2998 colon 22.6% | KM12 colon 26.3%
active: SR leukemia 8.67% | RPMI-8226 leukemia -18.3%
